Where “and” joins values, the source holds several entries; their conditions need not be identical. Identical values can stand only once. Results filed as inconclusive are left out. Calls of active or inactive are those of the source. Rule for the calls: active = hit-call score of the fitted dose curve at least 0.9, where 1 is the maximum; inconclusive = response in the unintended direction; inactive = score below 0.9.
Assay: CCTE_Shafer_MEA_dev_LDH: CCTE's Lactate Dehydrogenase Assay for Cytotoxicity in the Neural Network Formation Assay, Shafer Lab (AID 2284068);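 note: exposure for twelve days from plating with re-dosing on DIV 5 and 9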
Procedure: CCTE_Shafer_MEA_dev assay is conducted using Axion Biosystems 48 well microelectrode array (MEA) plates and Maestro recording system. Each well of the MEA plate contains a grid of 16 microelectrodes embedded in the culture surface. Electrically active cells, such as neurons, can be cultured over the electrodes, and electrical activity in these cells can be recorded extracellularly. The spontaneous firing of neurons is captured from each electrode on a microsecond timescale providing both temporally and spatially precise data. […] The CCTE_Shafer_MEA_dev assay uses primary cultures of rat cortical neurons. Recordings are made on days post-plating 5, 7, 9 and 12. As these cultures mature over time, neural networks develop functional activity and form cohesive networks in which electrical activity can be highly coordinated. CCTE_Shafer_MEA_dev_LDH is 1 of 19 assay components of the CCTE_Shafer_MEA_dev assay. It measures the lactate dehydrogenase enzyme activity using spectrophotometry.Data from the assay component CCTE_Shafer_MEA_dev_LDH was analyzed into 1 assay endpoint. This assay endpoint, CCTE_Shafer_MEA_dev_LDH, was analyzed in the positive analysis fitting direction relative to DMSO as the negative control and baseline of activity. Using a type of viability reporter, loss-of-signal activity can be used to understand cell viability.
On the day prior to culture, each well was coated thoroughly with 150 uL of 0.05% polyethyleneimine (PEI, Sigma Cat P3143) in 50 mM HEPES (Sigma Cat H7523) at a pH of 8. The plate was incubated at 37C for one hour. PEI was rinsed out with 500 uL of sterile water three times. Plates were stored at 4C until the day of culture. This culture was plated at a seeding density of 1.5 x 10^5 cells/well on a 48-well MEA plate, prepared as described above. Cells were administered via a 25 uL media/laminin ([…]; Sigma Cat L2020-1MG) drop directly onto the microelectrode array, as adding the cells with the laminin results in better attachment than pre-coating with laminin. After 2 hours, an additional 475 uL of cortical media was added and the cells returned to the incubator. Exposure starts at day 0 of plating and is continued over twelve days of network development until the experiment is terminated. Cells are fed with fresh medium on DIV 5 and 9, following the recordings on those days. The entire volume of media in the well is exchanged and any vehicle or compound treatment is renewed. Complete details are found in OP-NHEERL/ISTD/SBB/TJS/2015-03-r0 (available on request, email shafer.tim@epa.gov). Measurement of the electrical activity is non-invasive, and recordings can be made from the same plate over multiple different days of the culture. In cortical neurons, this allows for the measurement of extracellular action potentials over the period during which networks form in the MEA plate.

| SMILES | outcome | AC50 |
| --- | --- | --- |
| CCCCC(CC)CN1C(=O)C2C3C=CC(C3)C2C1=O (configuration not stated) | inactive | – |
| Oc1ccc(C(c2ccc(O)cc2)C(Cl)(Cl)Cl)cc1 | inactive | – |
| O=C(O)c1ccccc1 | inactive | – |
| CCCN(CCC)C(=O)SCC | inactive | – |
| S=C([S-])NCCNC(=S)[S-].[Mn+2] | inactive | – |
| CCCCOCCOCCOCc1cc2c(cc1CCC)OCO2 | – | 15.3 µM (active) |
| Cc1nn(C)c(Oc2ccccc2)c1C=NOCc1ccc(C(=O)OC(C)(C)C)cc1 | – | 0.002 µM (active) |
| COCCO | inactive | – |
| CC(C)(c1ccc(O)cc1)c1ccc(O)cc1 | inactive | – |
| C#CCOC(=O)[C@@H](C)Oc1ccc(Oc2ncc(Cl)cc2F)cc1 | inactive | – |
| CC1(C)C(C=C(Cl)Cl)C1C(=O)OCc1cccc(Oc2ccccc2)c1 (configuration not stated) | – | 22.6 µM (active) and 9.58 µM (active) |
| S=C(S)NCCNC(=S)S.[Mn+2].[S-]C([S-])=NCCN=C([S-])[S-].[Zn+2] | inactive | – |

Source: PubChem BioAssay (EPA / NIEHS)
